Inconclusive results are not listed. Active and inactive are the calls of the source. Unless noted, calls follow the shape of the dose curve; as a rule, active = well fitted curve in the direction sought with a large enough effect in the repeat runs; inconclusive = weak or mixed curves; inactive = no such curve, though single readings can be large; an effect the other way counts as inactive or inconclusive.
How the values were obtained:
[1] = qHTS assay to identify aromatase inhibitors - cell viability counter screen (AID 743084);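 also: cells stimulated with testosterone during compound exposure; nearly all actives have a fitted effect of over 55% in size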; also: potency is read from the fitted curve at half-maximal effect
[2] = qHTS assay to identify small molecule that activate the aryl hydrocarbon receptor (AhR) signaling pathway - cell viability counter screen (AID 743086); also: nearly all actives have a fitted effect of over 45% in size; also: potency is read from the fitted curve at half-maximal effect
Outline: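 HepG2-AhR-luc (HG2L7.5c1) cells, 4000/well, treated 24 h at 37 C with compound; viability measured as CellTiter-Fluor fluorescence after 30 min in the same wells as the luciferase read.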

[3] = target: Peroxisome proliferator-activated receptor gamma (Homo sapiens) (UniProt P37231); assay: qHTS assay to identify small molecule agonists of the peroxisome proliferator-activated receptor gamma (PPARg) signaling pathway (AID 743094; active = well fitted activation curve with a large enough effect in the signal ratio in the repeat runs, not every such curve was filed as active; the % refers to the signal ratio)
Chain of Peroxisome proliferator-activated receptor gamma (Homo sapiens) (P37231 whole entry, looked up): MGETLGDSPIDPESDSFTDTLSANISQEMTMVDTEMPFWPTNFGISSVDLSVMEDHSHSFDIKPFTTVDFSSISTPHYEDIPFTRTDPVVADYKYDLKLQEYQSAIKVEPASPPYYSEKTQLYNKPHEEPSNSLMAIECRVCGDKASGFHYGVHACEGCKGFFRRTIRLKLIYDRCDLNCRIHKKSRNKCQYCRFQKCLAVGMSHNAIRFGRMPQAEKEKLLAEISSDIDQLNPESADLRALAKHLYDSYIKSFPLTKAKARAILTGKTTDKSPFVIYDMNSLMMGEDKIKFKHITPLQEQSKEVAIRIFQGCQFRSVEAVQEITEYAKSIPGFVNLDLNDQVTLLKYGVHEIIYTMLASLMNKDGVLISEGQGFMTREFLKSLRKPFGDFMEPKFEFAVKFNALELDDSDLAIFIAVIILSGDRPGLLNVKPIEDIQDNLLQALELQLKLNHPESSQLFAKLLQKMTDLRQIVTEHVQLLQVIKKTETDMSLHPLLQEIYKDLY
Outline: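 Fluorescence-based beta-lactamase readout in HEK293H PPARg UAS-bla cells after 17 h compound exposure (37C) and 1 h B/G FRET substrate incubation at room temperature.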

[4] = target: Peroxisome proliferator-activated receptor gamma (Homo sapiens) (UniProt P37231); assay: qHTS assay to identify small molecule antagonists of the peroxisome proliferator-activated receptor gamma (PPARg) signaling pathway (AID 743191; calls by dose curve; also: series mostly up to about 63 µM; nearly all actives have a fitted effect of over 30% in size)
Outline: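 GeneBLAzer PPARg UAS-bla HEK293H cells, 5 h post-plating, exposed to compounds 17 h at 37C. LiveBLAzer B/G FRET substrate added for 1 h at room temperature; beta-lactamase reporter read by fluorescence intensity.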

[5] = qHTS assay to identify small molecule antagonists of the peroxisome proliferator-activated receptor gamma (PPARg) signaling pathway - cell viability counter screen (AID 743194); also: nearly all actives have a fitted effect of over 55% in size
Outline: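 Cytotoxicity counter screen in PPARg-bla HEK293H cells, same wells as reporter assay. Compounds plus 50 nM rosiglitazone (final) for 17 h at 37 C, then viability read by CellTiter-Glo luminescence.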

[6] = qHTS assay for small molecule activators of the heat shock response signaling pathway - cell viability counter screen (AID 743209); also: nearly all actives have a fitted effect of over 50% in size
Outline: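 To flag cytotoxic compounds, HSE-bla HeLa cells plated at 1500 cells/well were dosed for 5 h at 37 C, followed by the reporter FRET read and then CellTiter-Glo, with luminescence recorded 30 min after reagent addition.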

[7] = qHTS assay for small molecule activators of the heat shock response signaling pathway (AID 743210; active = well fitted activation curve with a large enough effect in the signal ratio in the repeat runs, with a control signal flat, not every such curve was filed as active; the % refers to the signal ratio;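 also: HeLa cells with beta-lactamase reporter driven by heat shock elements; series mostly up to about 63 µM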)
Outline: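 Beta-lactamase reporter read-out: FRET substrate fluorescence after 2.5 h at RT, following 5 h compound treatment at 37 C of HeLa cells carrying HSE-driven bla reporter; quantitative HTS format.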

[8] = qHTS assay to identify small molecule agonists of the peroxisome proliferator-activated receptor delta (PPARd) signaling pathway - cell viability counter screen (AID 743211); also: nearly all actives have a fitted effect of over 55% in size
Outline: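 In the same wells used for beta-lactamase reporter measurement, cytotoxicity is scored by CellTiter-Glo. HEK293H PPARd-bla cells receive compound for 17 h at 37C following a 5 h settling period.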

[9] = qHTS assay to identify small molecule antagonists of the peroxisome proliferator-activated receptor delta (PPARd) signaling pathway - cell viability counter screen (AID 743213); also: nearly all actives have a fitted effect of over 50% in size
Outline: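 PPARd-bla HEK293H cells (3000/well) got compound plus 300 nM L165041 agonist for 17 h at 37 C. Viability in the same wells came from CellTiter-Glo luminescence after 30 min at room temperature.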

[10] = qHTS assay to identify small molecule agonists of the farnesoid-X-receptor (FXR) signaling pathway - cell viability counter screen (AID 743218); also: nearly all actives have a fitted effect of over 45% in size
Outline: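 Same-well cytotoxicity check on FXR-UAS-bla HEK 293T cells: 5 h attachment, 16 h compound at 37 C, CellTiter-Glo luminescence read at room temperature after 30 min.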

[11] = qHTS assay to identify small molecule antagonists of the farnesoid-X-receptor (FXR) signaling pathway - cell viability counter screen (AID 743221; active = well fitted cell-killing curve with a large enough effect in the repeat runs, not every such curve was filed as active; also: nearly all actives have a fitted effect of over 50% in size)
Outline: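 Here viability was scored by luminescence after CellTiter-Glo addition to wells already read for beta-lactamase. Prior treatment: compound plus CDCA (50 uM final), 16 h, 37 C, HEK 293T FXR-bla cells.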

[12] = target: Vitamin D3 receptor (Homo sapiens) (UniProt P11473); assay: qHTS assay to identify small molecule agonists of the vitamin D receptor (VDR) signaling pathway (AID 743222; calls by dose curve)
Chain of Vitamin D3 receptor (Homo sapiens) (P11473 whole entry, looked up): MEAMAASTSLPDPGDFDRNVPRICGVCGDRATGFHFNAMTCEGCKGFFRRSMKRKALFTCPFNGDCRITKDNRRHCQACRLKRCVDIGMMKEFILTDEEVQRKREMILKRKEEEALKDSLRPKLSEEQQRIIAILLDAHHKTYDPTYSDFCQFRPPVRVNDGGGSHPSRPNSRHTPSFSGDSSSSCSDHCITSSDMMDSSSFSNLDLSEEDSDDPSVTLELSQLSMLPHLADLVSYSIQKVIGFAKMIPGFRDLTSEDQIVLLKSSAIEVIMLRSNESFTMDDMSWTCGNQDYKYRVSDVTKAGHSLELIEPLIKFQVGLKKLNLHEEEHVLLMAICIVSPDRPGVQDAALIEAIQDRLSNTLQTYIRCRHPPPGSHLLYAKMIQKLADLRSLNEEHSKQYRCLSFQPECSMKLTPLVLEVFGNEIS
Outline: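 Using LiveBLAzer B/G FRET detection, agonism was scored in VDR-bla cells exposed overnight (16 h, 37C) to DMSO-dissolved compounds; substrate incubation was 2 h at room temperature.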

[13] = qHTS assay for small molecule agonists of the antioxidant response element (ARE) signaling pathway - cell viability counter screen (AID 743203; calls by dose curve; also: nearly all actives have a fitted effect of over 55% in size)
Outline: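 Parallel cytotoxicity read-out for the ARE-bla screen: HepG2 reporter cells, 16 hrs with compounds, then CellTiter-Glo luminescence.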

[14] = target: Bile acid receptor (Homo sapiens) (UniProt Q96RI1); assay: qHTS assay to identify small molecule antagonists of the farnesoid-X-receptor (FXR) signaling pathway (AID 743217; active = well fitted inhibition curve with a large enough effect in the signal ratio in the repeat runs, not every such curve was filed as active; the % refers to the signal ratio)
Chain of Bile acid receptor (Homo sapiens) (Q96RI1 whole entry, looked up): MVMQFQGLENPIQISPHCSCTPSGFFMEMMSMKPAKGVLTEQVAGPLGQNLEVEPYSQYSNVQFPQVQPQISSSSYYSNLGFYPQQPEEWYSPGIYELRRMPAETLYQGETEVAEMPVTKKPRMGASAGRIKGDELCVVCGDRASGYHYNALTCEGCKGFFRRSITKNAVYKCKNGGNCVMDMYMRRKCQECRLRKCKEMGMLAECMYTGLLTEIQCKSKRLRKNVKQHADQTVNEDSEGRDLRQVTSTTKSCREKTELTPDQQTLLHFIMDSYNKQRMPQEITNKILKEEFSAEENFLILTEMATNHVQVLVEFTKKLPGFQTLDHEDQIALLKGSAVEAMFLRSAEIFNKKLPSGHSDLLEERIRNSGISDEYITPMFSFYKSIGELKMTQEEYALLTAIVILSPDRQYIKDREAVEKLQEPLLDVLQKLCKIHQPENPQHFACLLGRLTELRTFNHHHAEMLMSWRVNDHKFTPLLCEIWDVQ
Outline: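 Quantitative HTS, beta-lactamase reporter format: FXR-UAS-bla HEK 293T cells co-treated 16 h at 37 °C with compounds and 50 uM final chenodeoxycholic acid, then read by B/G FRET fluorescence.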

[15] = target: Bile acid receptor (Homo sapiens) (UniProt Q96RI1); assay: qHTS assay to identify small molecule agonists of the farnesoid-X-receptor (FXR) signaling pathway (AID 743220; active = well fitted activation curve with a large enough effect in the signal ratio in the repeat runs, not every such curve was filed as active; the % refers to the signal ratio)
Outline: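 FXR-UAS-bla HEK 293T cells carrying a UAS-driven beta-lactamase reporter were plated for 5 h at 37C/5% CO2, then exposed to DMSO-dissolved Tox21 10K compounds for 16 h at 37C. A LiveBLAzer B/G FRET substrate was loaded for 2 h at room temperature before fluorescence reading.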

[16] = target: Vitamin D3 receptor (Homo sapiens) (UniProt P11473); assay: qHTS assay to identify small molecule antagonists of the vitamin D receptor (VDR) signaling pathway (AID 743223; active = well fitted inhibition curve with a large enough effect in the signal ratio in the repeat runs, not every such curve was filed as active; the % refers to the signal ratio)
Outline: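 Inhibition of agonist-driven VDR signalling is scored in VDR-bla cells: 3 nM final 1alpha,25-dihydroxyvitamin D3 plus compound, 16 h at 37C, then beta-lactamase detection by FRET substrate fluorescence after 2 h.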

[17] = qHTS assay for small molecule agonists of the antioxidant response element (ARE) signaling pathway (AID 743202; active = well fitted activation curve with a large enough effect in the signal ratio in the repeat runs, not every such curve was filed as active; the % refers to the signal ratio; also: potency is read from the fitted curve at half-maximal effect)
Outline: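 HepG2 ARE-bla reporter line, 2,000 cells/well; 5 h preincubation 37 C/5% CO2; compound (DMSO) 16 h 37 C; B/G FRET substrate 2 h RT; fluorescence intensity.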

[18] = target: Peroxisome proliferator-activated receptor delta (Homo sapiens) (UniProt Q03181); assay: qHTS assay to identify small molecule antagonists of the peroxisome proliferator-activated receptor delta (PPARd) signaling pathway (AID 743215; active = well fitted inhibition curve with a large enough effect in the signal ratio in the repeat runs, not every such curve was filed as active; the % refers to the signal ratio;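 also: cells stimulated with agonist L165041 at 300 nM final during compound exposure; series mostly up to about 62 µM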)
Chain of Peroxisome proliferator-activated receptor delta (Homo sapiens) (Q03181 whole entry, looked up): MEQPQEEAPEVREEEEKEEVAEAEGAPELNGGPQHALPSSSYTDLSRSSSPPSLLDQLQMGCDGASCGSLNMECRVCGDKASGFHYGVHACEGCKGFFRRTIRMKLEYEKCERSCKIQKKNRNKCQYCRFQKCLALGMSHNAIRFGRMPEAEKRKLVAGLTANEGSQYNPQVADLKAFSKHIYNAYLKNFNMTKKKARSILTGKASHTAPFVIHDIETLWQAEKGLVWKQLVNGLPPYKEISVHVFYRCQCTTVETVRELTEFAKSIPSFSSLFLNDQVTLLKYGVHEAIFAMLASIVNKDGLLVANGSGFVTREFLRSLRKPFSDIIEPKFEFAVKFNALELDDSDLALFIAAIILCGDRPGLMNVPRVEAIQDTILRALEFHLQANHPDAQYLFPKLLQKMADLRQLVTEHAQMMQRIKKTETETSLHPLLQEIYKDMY
Outline: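 Screen format: qHTS, antagonist mode. HEK293H PPARd-bla cells received compound and 300 nM L165041 (final), 17 h, 37 C. Beta-lactamase detected via FRET substrate fluorescence, 2 h, room temperature.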

[19] = target: Peroxisome proliferator-activated receptor delta (Homo sapiens) (UniProt Q03181); assay: qHTS assay to identify small molecule agonists of the peroxisome proliferator-activated receptor delta (PPARd) signaling pathway (AID 743212; calls by dose curve)
Outline: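 Read-out: beta-lactamase FRET fluorescence after 2 h room-temperature incubation with LiveBLAzer B/G substrate. Cells were HEK293H carrying a UAS-bla reporter for PPARd, treated at 37 C with DMSO-dissolved compounds.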

Measured: Potency

NCCCOCCOCCOCCCN
not listed: [13] | [14] | [15] | [16] | [17] | [18] | [19]
inactive: all other assays above

CCCCOc1cc(C(=O)OCCN(CC)CC)ccc1N
not listed: [6] | [17] | [18] | [19]
inactive: all other assays above

CCc1nn(C2CCCCC2)c2cc(C3(C#N)CCC(C(=O)O)CC3)ccc12 (configuration not stated)
active: [1] 54.5 µM | [2] 24.3 µM | [17] 27.3 µM
not listed: [3] | [4] | [14] | [18] | [19]
inactive: all other assays above

Cc1ccccn1
not listed: [3] | [4] | [6] | [18] | [19]
inactive: all other assays above

CC(=O)N(O)CCCCCNC(=O)CCC(=O)N(O)CCCCCNC(=O)CCC(=O)N(O)CCCCCN
not listed: [4] | [10] | [14] | [15] | [17] | [19]
inactive: all other assays above

CCOC(=O)C1=NN(c2ccccc2)C(=O)C1
not listed: [3] | [8] | [13]
inactive: all other assays above

O=C1[C@H](CC[C@H](O)c2ccc(F)cc2)[C@@H](c2ccc(O)cc2)N1c1ccc(F)cc1
not listed: [4] | [13] | [14] | [15] | [17] | [19]
inactive: all other assays above

CN(C)CCCNCCCN
not listed: [4] | [5] | [6] | [13] | [17]
inactive: all other assays above

CCOC(=O)C1=C(C)NC(C)=C(C(=O)OC)C1c1cccc([N+](=O)[O-])c1 (configuration not stated)
not listed: [4] | [14] | [15]
inactive: all other assays above
